± gives the standard deviation of the averaged measurements. Over roughly 25,000 sequences, “ln(normalized median fluorescence intensity)” has its median near 8.9; the highest 2% begin near 10. For the sample, the highest values were picked, then their nearest neighbours and some sequences at random.
system: PfAP2-LT AP2 domain (GST-tagged); test: gcPBM binding intensity (ln(normalized median fluorescence intensity)); higher = stronger DNA binding
Method in brief: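 After 1 h on an Agilent 4 × 180k array of primer-extended double-stranded 36-bp intergenic genomic probes and negative controls, bound GST-tagged P. falciparum DNA-binding domains were detected with Alexa488 anti-GST antibody and scanned at 488 nm. The domains had been expressed in E. coli, and binding took place in 1× PBS with 1% milk, 0.2 mg/ml BSA, 0.5% salmon testes DNA and 0.03% Triton X-100. Binding intensity is the highest Masliner-normalised natural-log median intensity across replicate spots of either probe orientation.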

Sequence	gcPBM binding intensity (ln)
TTTTGTTATTAGAGGGTGCTTATAATGAACTCCTAC	8.65 ± 0.49
ACATCAAGCGGACACACACACACACCGACAGACACA [CACACA_site4361]	10.2 ± 0.33
AAAATTTATAAAAGCACACAAAATAAAAAAAAATGA [CACACA_site1491]	8.88 ± 0.46
AGAGATATAAGAAAAGCACACACACCCAAAAAAAAA [CACACA_site8917]	9.96 ± 0.29
CAATGTTGTACATACACACACACAAAAAAAAAATAA [CACACA_site2407]	9.6 ± 0.45
AAAAAATAATAATAAAATGAATAGATATGTATTTAT [TGCATGCA_negctrl_site210]	8.63 ± 0.52
CCCACAGACGGACACACACACACACCGACACATATA [CACACA_site4356]	10 ± 0.26
CACGCATACAGACACACACACACACCGATATATATA [CACACA_site8113]	10.1 ± 0.37
ATAAAATAAAACAACACACACGAATGTATAAATATA [CACACA_site4643]	9.53 ± 0.36
AACAAACACGGACACACACACACACTAGAATGATTA [CACACA_site5364]	10.2 ± 0.31
AAAAAAAAAAAAAATACACACACACCGATATATATA [CACACA_site8142]	9.775 ± 0.092
TAATATTTTTTGTGTACACATATATATATATATATA [CACACA_site5504]	9.505 ± 0.064
TATTATTATTTTTTATGTACTAACGACAAAAATATT [XGTACX_site252]	8.48 ± 0.4
GGTATACACAAGTATACACACATATATATATATATA [CACACA_site9063]	10.16 ± 0.099
AAAAAAAAAAAACATACACACACACTAATATTTATA [CACACA_site8038]	9.6 ± 0.23
AGGCTATAATACCATACACACATTTATAAAATAACA [CACACA_site6990]	9.07 ± 0.42
TATTTATAAACATACGCACACATTAAAATATATATA [CACACA_site6051]	9.02 ± 0.4
AAAAAATACAAACACACACACACACCCATATATATA [CACACA_site3560]	10.21 ± 0.057
TAATAATAGTCTAATACATGCATCGATAACGGAACT [TGCATGCA_site98]	8.82 ± 0.32
GGCATATATATATGCACACATACATATATACATGTG [CACACA_site3859]	9.7 ± 0.3
GGACAACAAACAAACACACACAAAAAAAAAATAAAA [CACACA_site3791]	9.6 ± 0.71
CACACAAAGGAATATACACACATATTTATATTTATA [CACACA_site7841]	9.21 ± 0.44
AATAATAATTTAAAAAGTACATTCTAATAAACACGT [XGTACX_site1444]	8.78 ± 0.52
TATATAAATATACACCCACACACATATATATATATA [CACACA_site9247]	9.61 ± 0.28
AAGTAATCATCATAAAGTACTAAATTATATTGTCAA [XGTACX_site5841]	8.67 ± 0.37

Sequence	gcPBM binding intensity (ln)
TATATATATATATATGTGCACATTTATTGCCTTTGC	10.11 ± 0.071
AACATATACACGAACACACACACATATATATATATA [CACACA_site502]	10.3 ± 0.26
ATGTACCTATTTCATACACACACACCCACAAACAAA [CACACA_site8232]	9.66 ± 0.16
TATAAATAAAAACACACACACACATATATATATATA [CACACA_site2268]	10.2
TTTTTTCTTTTATGTGAAATGTAATATTGTTATATA [GTGCAC_negctrl_site715]	8.51 ± 0.52
ATATATATATATATATGTACATATTTCTCCATTTTT [XGTACX_site2869]	9.61 ± 0.39
TTTTATAGAGTGTATACATGCAATACCACATAAAAT [TGCATGCA_site476]	8.79 ± 0.43
AAAAAAAAAAAAAACACACACACACGCATACACATA [CACACA_site7364]	10.2
ATAAAAAAAAGAAAAACACACACATATATATATATA [CACACA_site8243]	9.77 ± 0.27
ACATGTAATATAATGTGTACATATACAAAGGTATAT [XGTACX_site4145]	9.34 ± 0.59
CACAAAAATAGACACACACACATATAAATAAATATA [CACACA_site6598]	9.7 ± 0.38
TACACAAATATATATATATATATATATATATATATA [XGTACX_negctrl_site305]	10 ± 0.5
ACAATAAAAATTTATGCATGTGAATTGAAAAAAAAA [TGCATGCA_site1037]	8.72 ± 0.48
ATATATATTTTAATAACACACATATATTATATTATA [CACACA_site4387]	8.7 ± 0.38
TTATTATTATGATTATTATGATGATTATACAACTGT [TGCATGCA_negctrl_site241]	8.85 ± 0.35
CACCCCCACAGACACACACACACACCCATATATATA [CACACA_site364]	10.45 ± 0.042
GTGGAAAAAAATAATTGTACACAATAATAAATATAT [XGTACX_site2414]	8.87 ± 0.45
TACACAAGAAAATTCACACACACACCGATATATATA [CACACA_site6008]	9.87 ± 0.16
ATAATACCCAAGCACACACACACACCGATATATATA [CACACA_site8344]	10.4 ± 0.2
CACAAACAAAAACACACACACACACCGACAAAAATG [CACACA_site5362]	10.24 ± 0.092
AACAAATACGAACACACACACACACTAAAAAAAAAA [CACACA_site6386]	10.3 ± 0.2
ATGCAATTATATAGTAGTACAAATTTATAAATATAC [XGTACX_site4869]	8.94 ± 0.37
TATATATAGAAACACACACACAAAAAAAAAAAAAAA [CACACA_site1506]	9.15 ± 0.46
AACATATTAATGTACACACACCCACGCACAAACAAA [CACACA_site7320]	9.765 ± 0.092

Source: the supplement of paper PMC11417369
